Measurements published in PubChem BioAssay (NCI).
The panel holds about 83,000 compounds, 20% with a hit somewhere; the sample as a whole holds those more often.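 Each cell line was grown in a 96-well plate and treated with one concentration of compound for 48 hours. Values below 10 were considered active.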 A number with no mark means an inactive call. The source made the active and inactive calls.

Each compound was assayed on SF-295 CNS (assay: NCI-60 one-dose screen, 48 h (100 = growth as untreated, 0 = no growth, -100 = all killed)). Settings: 10 µM unless noted.

Compound | growth
CN1CCC(COc2cnc(-c3cccc(Cn4nc(-c5cccc(C#N)c5)ccc4=O)c3)nc2)CC1 | 54.5%
COc1cc(OC)c(/C=C/S(=O)(=O)Cc2ccc(OC)c(NCC(=O)O)c2)c(OC)c1 | 15.5%
O=C(NOC[C@H](O)CO)c1ccc(F)c(F)c1Nc1ccc(I)cc1F | 75%
C=CCN1C(=O)c2cccc3c(-c4ccc5c(c4)ncn5C4CCCCC4)ccc(c23)C1=O | 44.5%
Cc1cc(O)cc(-c2c(-c3ccnc(-c4cccnc4)c3)cnn2C)c1 | 59.2%
O=[N+]([O-])c1cc(Br)cc2c1[nH]c1ccc(Br)cc12 | 49.9%
COc1cc2ncnc(Oc3cccc(NC(=O)Nc4cc(C(C)(C)C(F)(F)F)on4)c3)c2cc1OC | 38.2%
CCNC(=O)Nc1nc2ccc(Oc3ccnc(C(=O)NC)c3)cc2s1 | 70.5%
COc1cccc2cc(-c3nc(C4CCC(C(=O)O)CC4)n4ncnc(N)c34)[nH]c12 (stereo not drawn) | -31.2% (active)
CN1CCN(c2nc(C3=C(c4c[nH]c5ccccc45)C(=O)NC3=O)c3ccccc3n2)CC1 | 98.7%
Cc1cc2c(F)c(Oc3ncnn4cc(OC[C@@H](C)OC(=O)[C@H](C)N)c(C)c34)ccc2[nH]1 | 77.6%
S=C(NCc1ccc2c(c1)OCO2)N1CCN(c2ncnc3c2oc2ccccc23)CC1 | 26.4%
C=C1CC[C@@H]2[C@](C)(COC(C)=O)[C@H](OC(C)=O)CC[C@@]2(C)[C@@H]1C/C=C1/C(=O)OC[C@H]1OC(C)=O | 95%
C=CC(=O)Nc1cc(Nc2nccc(-c3cn(C)c4ccccc34)n2)c(OC)cc1N(C)CCN(C)C | -41.4% (active)
C/C=C/C=N/NC(=S)Nc1ccccc1 | 98.9%
CN1CC[C@H](c2c(O)cc(O)c3c(=O)cc(-c4ccccc4Cl)oc23)[C@H](O)C1 | 8.48% (active)
CCc1nc(C(N)=O)c(Nc2ccc(N3CCC(N4CCN(C)CC4)CC3)c(OC)c2)nc1NC1CCOCC1 | 12.8%
C=CC(=O)N1CCC[C@H](n2c(=O)n(-c3ccc(Oc4ccccc4)cc3)c3c(N)ncnc32)C1 | 98.4%
COCCN1CCN(Cc2ccc(-c3n[nH]c4c3C(=O)c3c(NC(=O)NN5CCOCC5)cccc3-4)cc2)CC1 | 2.78% (active)

Compound | growth
CC(C)(C)c1ccc(Cn2cc(CSc3nc4ccccc4s3)nn2)cc1 | 91%
COc1ccc(-c2ccc3c(N4CCOC[C@@H]4C)nc(N4CCOC[C@@H]4C)nc3n2)cc1CO | -35% (active)
COc1cc(N2CCC(N3CCN(C)CC3)CC2)ccc1Nc1ncnc(Nc2ccccc2S(=O)(=O)C(C)C)n1 | 104%
COc1cccc(NC(=O)Nc2ccc(Nc3ncnc4sc5c(c34)CCN(C(=O)CCl)C5)cc2)c1 | 98.1%
O=C(Nc1cnn2ccc(N3CCC[C@@H]3c3cc(F)ccc3F)nc12)N1CC[C@H](O)C1 | 96.9%
CC(=O)NCC(=O)N1[C@@H]2CC[C@H]1c1ccc(Nc3ncc(C(F)(F)F)c(NC4CCC4)n3)cc12 | 60% [2.5 µM]
CO[C@@H](C)Cn1c(=O)n(C)c2cnc3ccc(-c4cncc(C(C)(C)O)c4)cc3c21 | -39.6% (active)
C[C@@H](Oc1cc(C(=O)Nc2ccc(C(=O)N3CCN(C)CC3)cc2)nnc1N)c1c(Cl)ccc(F)c1Cl | 13.9%
COc1ccc(-c2cnc(-c3ccc(Cl)cc3)[nH]2)cc1OC | 111%
CC(C)(C)c1nc(-c2cccc(NS(=O)(=O)c3c(F)cccc3F)c2F)c(-c2ccnc(N)n2)s1 | 112%
CCN(CC)c1cc2oc3cc(N)cc(=N)c-3nc2cc1C | 48.1%
COC(=O)Nc1nc2ccc(C(=O)c3ccc(N(C)C4COC4)cc3)cc2[nH]1 | 13.3%
CNC(=O)c1cc(COc2nnc(Nc3ccc(Cl)cc3)c3ccoc23)ccn1 | 10.4%
CCN(CCCOc1ccc2c(Nc3cc(CC(=O)Nc4cccc(F)c4)[nH]n3)ncnc2c1)CCOP(=O)(O)O | 73.5%
COc1cc2nccc(Oc3ccc(NC(=O)Nc4cc(C)on4)c(Cl)c3)c2cc1OC | 19%
CNC(=O)c1cc(Oc2cccc3nc(Nc4ccc(Cl)c(F)c4)ccc23)ccn1 | 51.5%
Cc1nc(NC(=O)N2CCC[C@H]2C(N)=O)sc1-c1ccnc(C(C)(C)C(F)(F)F)c1 | 32.8%
COc1ccc(Nc2ncccc2NC(=O)c2cn(Cc3cccc(Oc4ccccc4)c3)nn2)cc1 | 92.8%
CS(=O)(=O)CCNCc1ccc(-c2ccc3ncnc(Nc4ccc(OCc5cccc(F)c5)c(Cl)c4)c3c2)o1 | -7.05% (active)
